# Experimental data taken from the supplement of paper PMC4466140.
# Tests used:
# Assay in all cases: SPOT peptide array binding signal intensity (averaged, normalized) (arbitrary units (background-subtracted, floor 0; scale differs between SH3 domains)); higher = stronger binding of the SH3 domain to the peptide
# [1] = molecular target: AgAbp1
# Method in brief: (§1)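 E. coli BL21(DE3) was used to express GST-fused SH3 domains from four yeast species, which were then purified on glutathione Sepharose. These were incubated at 10 μg/ml in TBS-based blocking buffer overnight at 4°C on cellulose membranes carrying synthetic 15-mer peptides, in which cysteines were replaced by serines. Binding signal is the replicate average of normalized, background-subtracted spot intensity, in arbitrary units that differ between domains.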
# [2] = molecular target: AgBbc1
# Method in brief: as §1
# [3] = molecular target: AgBem1-D1
# Method in brief: as §1
# [4] = molecular target: AgBzz1-D1
# Method in brief: as §1
# [5] = molecular target: AgBzz1-D2
# Method in brief: as §1
# [6] = molecular target: AgCyk3
# Method in brief: as §1
# [7] = molecular target: AgFus1
# Method in brief: as §1
# [8] = molecular target: AgHof1
# Method in brief: as §1
# [9] = molecular target: AgHse1
# Method in brief: as §1
# [10] = molecular target: AgLsb1
# Method in brief: as §1
# [11] = molecular target: AgLsb4
# Method in brief: as §1
# [12] = molecular target: AgMyo5
# Method in brief: as §1
# [13] = molecular target: AgNbp2
# Method in brief: as §1
# [14] = molecular target: AgRvs167
# Method in brief: as §1
# [15] = molecular target: AgSho1
# Method in brief: as §1
# [16] = molecular target: AgSla1-D1-D2
# Method in brief: as §1
# [17] = molecular target: AgSla1-D3
# Method in brief: as §1
# [18] = molecular target: CaAbp1-D1
# Method in brief: as §1
# [19] = molecular target: CaAbp1-D2
# Method in brief: as §1
# [20] = molecular target: CaBbc1
# Method in brief: as §1
# [21] = molecular target: CaBem1-D1
# Method in brief: as §1
# [22] = molecular target: CaBzz1-D1
# Method in brief: as §1
# [23] = molecular target: CaBzz1-D2
# Method in brief: as §1
# [24] = molecular target: CaCyk3
# Method in brief: as §1
# [25] = molecular target: CaFus1
# Method in brief: as §1
# [26] = molecular target: CaHof1
# Method in brief: as §1
# [27] = molecular target: CaHse1
# Method in brief: as §1
# [28] = molecular target: CaLsb1
# Method in brief: as §1
# [29] = molecular target: CaLsb4
# Method in brief: as §1
# [30] = molecular target: CaMyo5
# Method in brief: as §1
# [31] = molecular target: CaNbp2
# Method in brief: as §1
# [32] = molecular target: CaRvs167
# Method in brief: as §1
# [33] = molecular target: CaRvs167-3
# Method in brief: as §1
# [34] = molecular target: CaSho1
# Method in brief: as §1
# [35] = molecular target: CaSla1-D1-D2
# Method in brief: as §1
# [36] = molecular target: CaSla1-D3
# Method in brief: as §1
# [37] = molecular target: ScAbp1
# Method in brief: as §1
# [38] = molecular target: ScBbc1
# Method in brief: as §1
# [39] = molecular target: ScBem1-D1
# Method in brief: as §1
# [40] = molecular target: ScBzz1-D1
# Method in brief: as §1
# [41] = molecular target: ScBzz1-D2
# Method in brief: as §1
# [42] = molecular target: ScCyk3
# Method in brief: as §1
# [43] = molecular target: ScFus1
# Method in brief: as §1
# [44] = molecular target: ScHof1
# Method in brief: as §1
# [45] = molecular target: ScHse1
# Method in brief: as §1
# [46] = molecular target: ScLsb1
# Method in brief: as §1
# [47] = molecular target: ScLsb2
# Method in brief: as §1
# [48] = molecular target: ScLsb3
# Method in brief: as §1
# [49] = molecular target: ScLsb4
# Method in brief: as §1
# [50] = molecular target: ScMyo3
# Method in brief: as §1
# [51] = molecular target: ScMyo5
# Method in brief: as §1
# [52] = molecular target: ScNbp2
# Method in brief: as §1
# [53] = molecular target: ScPex13
# Method in brief: as §1
# [54] = molecular target: ScRvs167
# Method in brief: as §1
# [55] = molecular target: ScSho1
# Method in brief: as §1
# [56] = molecular target: ScSla1-D1-D2
# Method in brief: as §1
# [57] = molecular target: ScSla1-D3
# Method in brief: as §1
# [58] = molecular target: SpAbp1-D1
# Method in brief: as §1
# [59] = molecular target: SpBbc1
# Method in brief: as §1
# [60] = molecular target: SpBzz1-D1
# Method in brief: as §1
# [61] = molecular target: SpBzz1-D2
# Method in brief: as §1
# [62] = molecular target: SpCyk3
# Method in brief: as §1
# [63] = molecular target: SpHof1
# Method in brief: as §1
# [64] = molecular target: SpHof1-2
# Method in brief: as §1
# [65] = molecular target: SpHof1-3
# Method in brief: as §1
# [66] = molecular target: SpHse1
# Method in brief: as §1
# [67] = molecular target: SpLsb1
# Method in brief: as §1
# [68] = molecular target: SpLsb4
# Method in brief: as §1
# [69] = molecular target: SpMyo1
# Method in brief: as §1
# [70] = molecular target: SpNbp2
# Method in brief: as §1
# [71] = molecular target: SpPex13
# Method in brief: as §1
# [72] = molecular target: SpRvs167
# Method in brief: as §1
# [73] = molecular target: SpSla1-D1-D2
# Method in brief: as §1
# [74] = molecular target: SpSla1-D3
# Method in brief: as §1
binder,measurement,setting,value
QHQQRQPKRPKRYSL,SPOT peptide array binding signal intensity,[1],147
same,SPOT peptide array binding signal intensity,[2],293
same,SPOT peptide array binding signal intensity,[3],112
same,SPOT peptide array binding signal intensity,[4],55.5
same,SPOT peptide array binding signal intensity,[5],19
same,SPOT peptide array binding signal intensity,[6],11
same,SPOT peptide array binding signal intensity,[7],98.5
same,SPOT peptide array binding signal intensity,[8],34.5
same,SPOT peptide array binding signal intensity,[9],353
same,SPOT peptide array binding signal intensity,[10],15
same,SPOT peptide array binding signal intensity,[11],151
same,SPOT peptide array binding signal intensity,[12],1.5
same,SPOT peptide array binding signal intensity,[13],654
same,SPOT peptide array binding signal intensity,[14],6
same,SPOT peptide array binding signal intensity,[15],12
same,SPOT peptide array binding signal intensity,[16],288
same,SPOT peptide array binding signal intensity,[17],3.5
same,SPOT peptide array binding signal intensity,[18],1050
same,SPOT peptide array binding signal intensity,[19],639
same,SPOT peptide array binding signal intensity,[20],792
same,SPOT peptide array binding signal intensity,[21],20
same,SPOT peptide array binding signal intensity,[22],59
same,SPOT peptide array binding signal intensity,[23],94
same,SPOT peptide array binding signal intensity,[24],211
same,SPOT peptide array binding signal intensity,[25],126
same,SPOT peptide array binding signal intensity,[26],2
same,SPOT peptide array binding signal intensity,[27],175
same,SPOT peptide array binding signal intensity,[28],2.5
same,SPOT peptide array binding signal intensity,[29],1810
same,SPOT peptide array binding signal intensity,[30],12
same,SPOT peptide array binding signal intensity,[31],492
same,SPOT peptide array binding signal intensity,[32],18.5
same,SPOT peptide array binding signal intensity,[33],38.2
same,SPOT peptide array binding signal intensity,[34],56.5
same,SPOT peptide array binding signal intensity,[35],558
same,SPOT peptide array binding signal intensity,[36],26.2
same,SPOT peptide array binding signal intensity,[37],43
same,SPOT peptide array binding signal intensity,[38],251
same,SPOT peptide array binding signal intensity,[39],14
same,SPOT peptide array binding signal intensity,[40],9
same,SPOT peptide array binding signal intensity,[41],12
same,SPOT peptide array binding signal intensity,[42],216
same,SPOT peptide array binding signal intensity,[43],54.5
same,SPOT peptide array binding signal intensity,[44],≤ 0
same,SPOT peptide array binding signal intensity,[45],409
same,SPOT peptide array binding signal intensity,[46],25.8
same,SPOT peptide array binding signal intensity,[47],45
same,SPOT peptide array binding signal intensity,[48],1410
same,SPOT peptide array binding signal intensity,[49],140
same,SPOT peptide array binding signal intensity,[50],4.25
same,SPOT peptide array binding signal intensity,[51],7.75
same,SPOT peptide array binding signal intensity,[52],620
same,SPOT peptide array binding signal intensity,[53],88.8
same,SPOT peptide array binding signal intensity,[54],129
same,SPOT peptide array binding signal intensity,[55],196
same,SPOT peptide array binding signal intensity,[56],372
same,SPOT peptide array binding signal intensity,[57],22.2
same,SPOT peptide array binding signal intensity,[58],426
same,SPOT peptide array binding signal intensity,[59],31
same,SPOT peptide array binding signal intensity,[60],250
same,SPOT peptide array binding signal intensity,[61],1.5
same,SPOT peptide array binding signal intensity,[62],10.5
same,SPOT peptide array binding signal intensity,[63],81
same,SPOT peptide array binding signal intensity,[64],18.8
same,SPOT peptide array binding signal intensity,[65],169
same,SPOT peptide array binding signal intensity,[66],75.2
same,SPOT peptide array binding signal intensity,[67],73.8
same,SPOT peptide array binding signal intensity,[68],2350
same,SPOT peptide array binding signal intensity,[69],7.75
same,SPOT peptide array binding signal intensity,[70],267
same,SPOT peptide array binding signal intensity,[71],12
same,SPOT peptide array binding signal intensity,[72],26.8
same,SPOT peptide array binding signal intensity,[73],≤ 0
same,SPOT peptide array binding signal intensity,[74],6
ISRRRLPVIMHRLKM,SPOT peptide array binding signal intensity,[1],138
same,SPOT peptide array binding signal intensity,[2],16.2
same,SPOT peptide array binding signal intensity,[3],66
same,SPOT peptide array binding signal intensity,[4],49.5
same,SPOT peptide array binding signal intensity,[5],14
same,SPOT peptide array binding signal intensity,[6],1
same,SPOT peptide array binding signal intensity,[7],423
same,SPOT peptide array binding signal intensity,[8],6.5
same,SPOT peptide array binding signal intensity,[9],1310
same,SPOT peptide array binding signal intensity,[10],2.75
same,SPOT peptide array binding signal intensity,[11],40
same,SPOT peptide array binding signal intensity,[12],0.25
same,SPOT peptide array binding signal intensity,[13],303
same,SPOT peptide array binding signal intensity,[14],16.5
same,SPOT peptide array binding signal intensity,[15],240
same,SPOT peptide array binding signal intensity,[16],158
same,SPOT peptide array binding signal intensity,[17],9.5
same,SPOT peptide array binding signal intensity,[18],617
same,SPOT peptide array binding signal intensity,[19],645
same,SPOT peptide array binding signal intensity,[20],142
same,SPOT peptide array binding signal intensity,[21],102
same,SPOT peptide array binding signal intensity,[22],49
same,SPOT peptide array binding signal intensity,[23],42.5
same,SPOT peptide array binding signal intensity,[24],36
same,SPOT peptide array binding signal intensity,[25],542
same,SPOT peptide array binding signal intensity,[26],1
same,SPOT peptide array binding signal intensity,[27],61
same,SPOT peptide array binding signal intensity,[28],≤ 0
same,SPOT peptide array binding signal intensity,[29],177
same,SPOT peptide array binding signal intensity,[30],0.5
